Results reported in PubChem BioAssay.
A number with no mark means an inactive call. Calls of active or inactive are those of the source.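 How the source made its calls: active means growth inhibition above 50% at the single 2 µM test dose, taken to imply half-maximal potency below 2 µM; inactive means the rest.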

Assay: antimalarial activity against Dd2 strain (AID 2302);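 further: 0% = DMSO untreated growth and 100% = chloroquine plus artemisinin killed control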
Details: P. falciparum Dd2 in RBCs, LDH growth readout, 72 h; at 2 µM; active compounds read high

Compound	growth inhibition
O=C(Cc1ccc(Nc2nccc(Nc3cccc4[nH]ncc34)n2)cc1)Nc1ccc(C(F)(F)F)cc1	69% (active)
Cc1ccc(S(=O)(=O)Nc2ccc(Nc3nccc(Nc4cccc5[nH]ncc45)n3)cc2)cc1	5%
CCN(CC)CCNc1nccc(N(C)c2ccc(NC(=O)Nc3cc(C(F)(F)F)ccc3F)cc2)n1	25%
N#Cc1cnc(Nc2ccc(Oc3ccccc3)cc2)nc1Nc1cccc(S(N)(=O)=O)c1	86% (active)
CN(c1ccc(NC(=O)Nc2cc(C(C)(C)C)on2)cc1)c1ccnc(NCCN2CCOCC2)n1	18%
O=C(O)c1cccnc1Sc1ccc(Cl)cc1	4%
C#CCNC(=O)c1ccc(-c2ccnc(Nc3cccc(CCCN4CCOCC4)c3)n2)s1	45%
C(=N\Nc1nccc2sc(-c3ccccc3)cc12)/c1cccnc1	10%
CC(=O)c1ccc(NC(=O)Nc2ccc(N(C)c3ccnc(Nc4cccc(CS(C)(=O)=O)c4)n3)cc2)cc1	98% (active)
COc1c(CN2CCOCC2)cccc1-c1cc2c(-c3ccc(C(=O)O)c(C(C)C)c3)ccnc2[nH]1	90% (active)
CN(C)CC(O)COc1ccc(Nc2ncc([N+](=O)[O-])c(Nc3ccccc3O)n2)cc1 (centres undefined)	20%
CS(=O)(=O)Cc1cccc(Nc2ncc(Cl)c(Nc3cccnc3C(N)=O)n2)c1	97% (active)
N#CCc1ccc(Nc2nccc(Nc3ccc(Oc4ccccc4)cc3)n2)cc1	47%
CCN(CC)CCCNc1nccc(N(C)c2ccc(NC(=O)Nc3cc(C(F)(F)F)ccc3F)cc2)n1	19%
Cn1nc(-c2ccc(NC(=O)Nc3ccc4ccccc4c3)c(F)c2)c2cnc(NCCN3CCOCC3)nc21	3%
CCNC(=O)Nc1ccc(-c2cnc(N)c(-c3nc4ccc(OC)cc4[nH]3)c2)cc1	43%
CC(C)(CN)c1nc(-c2ccc(Br)c(O)c2)c(-c2ccncc2)[nH]1	97% (active)
Oc1cc(-c2nc(-c3ccccc3)[nH]c2-c2ccncc2)ccc1Cl	91% (active)
CC(C)(NCc1ncc[nH]1)c1nc(-c2ccc(Cl)c(O)c2)c(-c2ccncc2)[nH]1	97% (active)
CN1CCC(NC(=O)c2cccc(Nc3cc(Nc4cccc(Br)c4)ncn3)c2)CC1	6%

Compound	growth inhibition
Cn1cnc2c(Nc3ccncc3)nc(-c3ccc4c(c3)OCO4)nc21	2%
CC(C)(CNC(=O)C1CCN(Cc2ccc(Cl)cc2)CC1)c1nc(-c2ccc(Cl)c(O)c2)c(-c2ccncc2)[nH]1	83% (active)
CS(=O)(=O)Cc1ccc(Nc2ncc(Cl)c(Nc3cccnc3C(N)=O)n2)cc1	97% (active)
Nc1ncc(-c2cccc(F)c2)cc1-c1nc2ccc(F)cc2[nH]1	88% (active)
CN(c1ccc(NC(=O)Nc2cccc(Cl)c2)cc1)c1ccnc(N)n1	40%
CC(=O)Nc1nc(C)c(-c2csc(Nc3ccc(Cl)cc3)n2)s1	93% (active)
CN(C)CCOc1ccc(-c2cc(-c3ccc(Cl)c(O)c3)c(-c3ccnc(N)n3)o2)cc1	95% (active)
COc1c(CN2CCCC2)cccc1-c1cc2c(-c3ccc(C(=O)O)c(C(C)C)c3)ccnc2[nH]1	98% (active)
NS(=O)(=O)c1cccc(Nc2nccc(-c3cnn4ncccc34)n2)c1	89% (active)
CN(c1ccc2c(c1)nc(NCc1ccccc1)n2C)c1ccnc(Nc2ccc(CS(C)(=O)=O)cc2)n1	69% (active)
CC(C)(CNC(=O)[C@H]1CCCN1)c1nc(-c2ccc(Cl)c(O)c2)c(-c2ccncc2)[nH]1	95% (active)
Nc1ncc(-c2cn[nH]c2)cc1-c1nc2ccc(Cl)cc2[nH]1	100% (active)
Cc1ccc(Nc2nc3cc(Nc4ccnc(Nc5cccc(CS(C)(=O)=O)c5)n4)ccc3o2)cc1	81% (active)
N=C(N)c1ccc(Nc2nccc(Nc3nc(-c4ccccc4)cs3)n2)cc1	75% (active)
N=C(N)c1ccc(Nc2nc(Nc3ccc(-c4ccccc4)cc3)ncc2[N+](=O)[O-])cc1	35%
CN(c1ccc(NC(=O)Nc2cc(C(F)(F)F)ccc2F)cc1)c1ccnc(NCCN2CCOCC2)n1	73% (active)
Cc1cc(Nc2nc(Nc3cccc(Cl)c3)nc3ccccc23)n[nH]1	95% (active)
COc1cccc(-n2ncc3c(N/N=C/c4ccc(CN(C)CCN(C)C)cc4)ncnc32)c1	91% (active)
CN(c1ccc2c(c1)nc(NCc1ccc(F)cc1)n2C)c1ccnc(Nc2ccc(CS(C)(=O)=O)cc2)n1	79% (active)
